The full ranking holds about 33,000 sequences; the median of “normalized occupancy” is about 0.075, and the highest 2% start at about 0.095. The sample as a whole holds a higher share of the highest values than the screen did.

Chain of MaxL homodimer (P61244 whole entry): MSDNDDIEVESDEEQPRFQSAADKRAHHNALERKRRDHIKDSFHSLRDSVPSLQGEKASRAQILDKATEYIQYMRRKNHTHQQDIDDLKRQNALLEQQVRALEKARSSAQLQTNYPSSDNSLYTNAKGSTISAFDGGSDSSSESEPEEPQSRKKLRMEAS

In the assay the target is MaxL homodimer (Homo sapiens, UniProt P61244 1-160). As to the kind of experiment: universal protein-binding microarray (PBM); PBS-based mixture, 10 nM His-tagged protein dimer, 2% milk, 200 ng/uL BSA, 50 ng/uL salmon testes DNA, 0.02% TX-100; detection with Alexa 488 anti-His antibody;; high values mean tight binding. The following applies: protein: recombinant; tags: C-terminal His-tag (pET21a); chain copies: 2; dsDNA, one strand shown. An outline of the steps:
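Binding occupancy is a fluorescence intensity normalised to the intensity of the highest-ranked sequence word. Those intensities came from 8-mers on Agilent 4 x 44 K 'all 10-mer' universal arrays incubated with 10 nM His-tagged protein dimer. Bound protein was detected with 10 ng/μL fluorophore-conjugated anti-His antibody before scanning on a GenePix 4400A.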
Turning to ATGCGAGG, the binding signal came out at 0.0841 normalized occupancy.

For the sequence ACGTGTGA, the binding signal came to 0.105 normalized occupancy.

In the case of CGCATGCG, the binding signal is 0.133 normalized occupancy.

In the case of CAACTTAG, the binding signal came out at 0.0721 normalized occupancy.

Consider AAAGGCAG, for which the binding signal is 0.0731 normalized occupancy.

Regarding CCATGCCC, the binding signal came to 0.0935 normalized occupancy.

As for CACGCTAG, the binding signal is 0.0976 normalized occupancy.

As to CACGCCCA, the binding signal amounted to 0.0892 normalized occupancy.

CATGCAAG: the binding signal worked out at 0.0837 normalized occupancy.

With CGTACACG, the binding signal was determined as 0.0971 normalized occupancy.

For the sequence AGACGTCC, the binding signal was found to be 0.0732 normalized occupancy.

In the case of ACGTGTTG, the binding signal worked out at 0.109 normalized occupancy.

As for ATTCATGC, the binding signal worked out at 0.0905 normalized occupancy.

For ATGCGTCC, the binding signal is 0.0782 normalized occupancy.

As for AGTAGGAT, the binding signal turned out to be 0.076 normalized occupancy.

On to ACGCACGG, for which the binding signal amounted to 0.0828 normalized occupancy.

As to ACGTGGCG, the binding signal turned out to be 0.107 normalized occupancy.

ATGCGCAG: the binding signal is 0.0789 normalized occupancy.

For GCGTGCCC, the binding signal came out at 0.0965 normalized occupancy.

Take AGCCACGG: the binding signal worked out at 0.0742 normalized occupancy.

In the case of ACCTTATG, the binding signal amounted to 0.0812 normalized occupancy.

Turning to CCCGTGAC, the binding signal is 0.0826 normalized occupancy.

In the case of AAGATCTT, the binding signal was determined as 0.0757 normalized occupancy.

For the sequence CTCCACGC, the binding signal was determined as 0.101 normalized occupancy.

AATGTTCC: the binding signal came to 0.0722 normalized occupancy.

Consider ATGATTTA, for which the binding signal was determined as 0.079 normalized occupancy.

On to ATCACATA, for which the binding signal amounted to 0.0859 normalized occupancy.

For the sequence TCCTAAGA, the binding signal is 0.0773 normalized occupancy.

With CGCGCGAG, the binding signal turned out to be 0.0787 normalized occupancy.

As for CATTAGAA, the binding signal stood at 0.0752 normalized occupancy.

Take ACGTTGAC: the binding signal was found to be 0.0793 normalized occupancy.

For the sequence ATGTACGA, the binding signal came to 0.0873 normalized occupancy.

Turning to AAGTGACC, the binding signal worked out at 0.0751 normalized occupancy.

With CCATGTAG, the binding signal was 0.0836 normalized occupancy.

In the case of GAATGCAC, the binding signal is 0.0772 normalized occupancy.

Consider AGCATGCA, for which the binding signal was 0.114 normalized occupancy.

As to ATGTTGCA, the binding signal stood at 0.0888 normalized occupancy.

Turning to GAGATGCC, the binding signal stood at 0.0786 normalized occupancy.

As to AAGGTGAC, the binding signal amounted to 0.0729 normalized occupancy.

Turning to AATGTGTA, the binding signal worked out at 0.0864 normalized occupancy.

On to ATGTGAAG, for which the binding signal was determined as 0.0891 normalized occupancy.

AACGCTGG: the binding signal was 0.0764 normalized occupancy.

As to GCAATCTA, the binding signal was 0.0722 normalized occupancy.

For the sequence TATTCCGA, the binding signal was 0.072 normalized occupancy.

Take CGCAACTA: the binding signal is 0.0738 normalized occupancy.

Consider AACGTCCA, for which the binding signal was determined as 0.0778 normalized occupancy.

For the sequence ACAATGTC, the binding signal was found to be 0.079 normalized occupancy.

On to AACACGAG, for which the binding signal stood at 0.11 normalized occupancy.

As for TGGCTAAA, the binding signal came out at 0.074 normalized occupancy.

For the sequence ACTTGACG, the binding signal came to 0.0741 normalized occupancy.

Take ACTCGTGC: the binding signal is 0.0933 normalized occupancy.

For ACACGAGC, the binding signal turned out to be 0.0815 normalized occupancy.

As to AATGTGAG, the binding signal turned out to be 0.0853 normalized occupancy.

Regarding GCATGGCA, the binding signal amounted to 0.102 normalized occupancy.

With ACTATAAC, the binding signal stood at 0.0847 normalized occupancy.

Consider AGTGTTAA, for which the binding signal worked out at 0.0742 normalized occupancy.

In the case of CCCACGGC, the binding signal came out at 0.0782 normalized occupancy.

ACATGCGG: the binding signal came to 0.129 normalized occupancy.

Turning to AACGCTTC, the binding signal was determined as 0.0768 normalized occupancy.

Regarding GCATTAGC, the binding signal is 0.0727 normalized occupancy.

Turning to AGCATATC, the binding signal is 0.0822 normalized occupancy.

Take GCATATCC: the binding signal stood at 0.0834 normalized occupancy.

Take ACACCAGT: the binding signal was determined as 0.0764 normalized occupancy.

For the sequence ATGCACGA, the binding signal came out at 0.0913 normalized occupancy.

Regarding ACATATGC, the binding signal came out at 0.0976 normalized occupancy.

Consider AAATGTTG, for which the binding signal worked out at 0.0794 normalized occupancy.

For the sequence ACATATGA, the binding signal was 0.0952 normalized occupancy.

As to ACGTGCAA, the binding signal worked out at 0.098 normalized occupancy.

As for GAAGTGCA, the binding signal came out at 0.0728 normalized occupancy.

In the case of AATGCCTA, the binding signal turned out to be 0.0747 normalized occupancy.

Consider GAACGCTA, for which the binding signal was 0.0771 normalized occupancy.

Consider CTCTCAGC, for which the binding signal was determined as 0.0719 normalized occupancy.

With GTGAGGGA, the binding signal turned out to be 0.0752 normalized occupancy.

Regarding AGATTATC, the binding signal is 0.0807 normalized occupancy.

For AGGAATTG, the binding signal came out at 0.0797 normalized occupancy.

For AAGCACGT, the binding signal came to 0.102 normalized occupancy.

On to GCGACAGA, for which the binding signal came out at 0.0794 normalized occupancy.

Take GACATTTA: the binding signal is 0.0853 normalized occupancy.

Consider ATACCACG, for which the binding signal was 0.0991 normalized occupancy.

Regarding AGATGACT, the binding signal came to 0.0724 normalized occupancy.

Regarding AGGCACAT, the binding signal worked out at 0.098 normalized occupancy.

For the sequence AACAGGAT, the binding signal was 0.0759 normalized occupancy.

In the case of ACATGTAG, the binding signal was determined as 0.101 normalized occupancy.

For ATACATGA, the binding signal worked out at 0.0834 normalized occupancy.

With CGCAAGAG, the binding signal was found to be 0.0757 normalized occupancy.

With AATCACGT, the binding signal stood at 0.099 normalized occupancy.

As to CCTGCGCA, the binding signal was determined as 0.0738 normalized occupancy.

GCAAAGGA: the binding signal came out at 0.0773 normalized occupancy.

Regarding ACATGCCG, the binding signal is 0.103 normalized occupancy.

In the case of AGAATGTG, the binding signal came out at 0.0881 normalized occupancy.

For AAACATGG, the binding signal is 0.0874 normalized occupancy.

Turning to AAGTGTCT, the binding signal turned out to be 0.073 normalized occupancy.

Consider AGGCGCGC, for which the binding signal stood at 0.0762 normalized occupancy.

CAGGTGGC: the binding signal turned out to be 0.0954 normalized occupancy.

For the sequence GGTCTTTA, the binding signal amounted to 0.0763 normalized occupancy.

On to CGGACCCC, for which the binding signal came to 0.0732 normalized occupancy.

For TCGTGCCA, the binding signal came out at 0.0874 normalized occupancy.

On to CACGTGCA, for which the binding signal is 0.588 normalized occupancy.

As for ACATCCTA, the binding signal was 0.0822 normalized occupancy.

On to GATGCTAC, for which the binding signal is 0.081 normalized occupancy.

For GACCTTGA, the binding signal stood at 0.0732 normalized occupancy.

For CTCATGTA, the binding signal amounted to 0.0936 normalized occupancy.

Turning to TACGAACA, the binding signal is 0.0754 normalized occupancy.

In the case of CCGTGGAA, the binding signal is 0.0755 normalized occupancy.

As to CACACGTC, the binding signal came to 0.0858 normalized occupancy.

As to CAGCGTGC, the binding signal came to 0.118 normalized occupancy.

With AAGCACGG, the binding signal was 0.0779 normalized occupancy.

As for CGCGTGGA, the binding signal came to 0.147 normalized occupancy.

Turning to AGTTCTAA, the binding signal was 0.0746 normalized occupancy.

Consider CGTGGTTC, for which the binding signal is 0.0858 normalized occupancy.

AATAACCC: the binding signal worked out at 0.0806 normalized occupancy.

As to GCGTGACA, the binding signal came out at 0.103 normalized occupancy.

ACGCATGC: the binding signal was found to be 0.124 normalized occupancy.

For the sequence AACAAATT, the binding signal is 0.0736 normalized occupancy.

TGATTCCA: the binding signal came to 0.0829 normalized occupancy.

With ACATGCAA, the binding signal came out at 0.0826 normalized occupancy.

For the sequence CAAGTGGG, the binding signal stood at 0.0807 normalized occupancy.

As for TATGCACA, the binding signal is 0.0883 normalized occupancy.

As for CGATTGCA, the binding signal was 0.0745 normalized occupancy.

As for AGGCGTTA, the binding signal was determined as 0.0751 normalized occupancy.

Regarding CAGATGGG, the binding signal worked out at 0.0837 normalized occupancy.

Regarding GCATGTGA, the binding signal is 0.157 normalized occupancy.

As for TTCAAGAA, the binding signal is 0.0738 normalized occupancy.

Consider ACCTCATG, for which the binding signal is 0.113 normalized occupancy.

Consider AGCCATGG, for which the binding signal amounted to 0.0832 normalized occupancy.

Turning to ACCAAGGC, the binding signal worked out at 0.0726 normalized occupancy.

As for CGACCTCG, the binding signal came out at 0.0723 normalized occupancy.

With AAGAACTC, the binding signal came to 0.0732 normalized occupancy.

On to CATGCTGG, for which the binding signal is 0.125 normalized occupancy.

As to CACGCTGC, the binding signal stood at 0.131 normalized occupancy.

As for ACCGTGGA, the binding signal was 0.0797 normalized occupancy.

For the sequence ACCTAACC, the binding signal amounted to 0.0792 normalized occupancy.

As for AGCATAGG, the binding signal came to 0.0718 normalized occupancy.

For GCGACAGC, the binding signal turned out to be 0.0756 normalized occupancy.

ACTGGCCT: the binding signal worked out at 0.073 normalized occupancy.

For the sequence CAATCACC, the binding signal turned out to be 0.0797 normalized occupancy.

As to GCGTGAGA, the binding signal was 0.0965 normalized occupancy.

In the case of CATGGGGC, the binding signal stood at 0.0935 normalized occupancy.

For the sequence TAAGAGTA, the binding signal worked out at 0.0797 normalized occupancy.

Take AATTTCTA: the binding signal worked out at 0.0767 normalized occupancy.

For CACGAGCC, the binding signal amounted to 0.0812 normalized occupancy.

For the sequence CCCGTGAG, the binding signal is 0.0759 normalized occupancy.

With AAGACAGG, the binding signal worked out at 0.0727 normalized occupancy.

For the sequence CACGTGTC, the binding signal was 0.574 normalized occupancy.

GCACGAAA: the binding signal amounted to 0.078 normalized occupancy.

As to GCTACCAA, the binding signal turned out to be 0.0737 normalized occupancy.

Consider ACTTACAA, for which the binding signal amounted to 0.0743 normalized occupancy.

Turning to AAGACAAG, the binding signal is 0.0722 normalized occupancy.

As to ATCTTTAC, the binding signal was determined as 0.0755 normalized occupancy.

Take CCATGGTC: the binding signal was 0.0849 normalized occupancy.

For ATGTGGTG, the binding signal was 0.0894 normalized occupancy.

GCACGCCA: the binding signal turned out to be 0.0859 normalized occupancy.

As to GACGTGAC, the binding signal came to 0.0813 normalized occupancy.

Take CACGCCTA: the binding signal worked out at 0.0938 normalized occupancy.

CCTCGCCG: the binding signal was found to be 0.0725 normalized occupancy.

Regarding CACGTGCG, the binding signal was determined as 0.641 normalized occupancy.

AGTGCATA: the binding signal came out at 0.0847 normalized occupancy.

Take CCACCGAA: the binding signal stood at 0.0733 normalized occupancy.

Take ATGTGATC: the binding signal stood at 0.0964 normalized occupancy.

With GGTTGACA, the binding signal was determined as 0.0758 normalized occupancy.

AGCACACA: the binding signal was 0.0906 normalized occupancy.

Consider GATCATCC, for which the binding signal worked out at 0.0784 normalized occupancy.

For AGAGTGCA, the binding signal worked out at 0.0743 normalized occupancy.

Regarding CATCCACG, the binding signal amounted to 0.108 normalized occupancy.

In the case of GCGGGTCA, the binding signal was 0.0811 normalized occupancy.

Consider TAGACACA, for which the binding signal came to 0.0829 normalized occupancy.

Regarding GAATGGTA, the binding signal was determined as 0.08 normalized occupancy.

Turning to GGTAACGA, the binding signal was determined as 0.0778 normalized occupancy.

Take AGCATGTC: the binding signal was found to be 0.1 normalized occupancy.

Turning to AACATCTG, the binding signal amounted to 0.0767 normalized occupancy.

As for TACGTGGA, the binding signal came out at 0.0878 normalized occupancy.

As to CAGCAATG, the binding signal is 0.082 normalized occupancy.

Regarding CACACATA, the binding signal is 0.0896 normalized occupancy.

As for CAACGCTC, the binding signal is 0.0772 normalized occupancy.

As to GATGCACA, the binding signal amounted to 0.0921 normalized occupancy.

The values are drawn from PMC4242493, “Sequence specificity incompletely defines the genome-wide occupancy of Myc”.
